Test results published in PubChem BioAssay (Tox21).
Results filed as inconclusive are left out. The source made the active and inactive calls. Unless noted, calls follow the shape of the dose curve; as a rule, active = well fitted curve in the direction sought with a large enough effect in the repeat runs; inconclusive = weak or mixed curves; inactive = no such curve, though single readings can be large; an effect the other way counts as inactive or inconclusive.

Experiments:
[1] = qHTS assay to identify small molecule antagonists of the estrogen related receptor (ERR) signaling pathway - cell viability counter screen (AID 1224818); conditions: ERR reporter cell line viability counter screen; series mostly up to 46.1 µM;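 also: viability measured after 17.5 h of compound exposure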
Summary of the method: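 After a 6 h pre-incubation, ERR cells were dosed by pin tool with compounds, positive/negative controls or DMSO alone. Following 17.5 h at 37 C and 30 min with CellTiter-Fluor, fluorescence was recorded.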

[2] = qHTS assay to identify small molecule antagonists of the estrogen related receptor (ERR) signaling pathway (AID 1224819; also: nearly all actives have a fitted effect of over 50% in size; also: potency is read from the fitted curve at half-maximal effect); conditions: ERR reporter cell line, luciferase inhibition; series mostly up to 46.1 µM
Summary of the method: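 Luminescence readout (One-Glo, 30 min, RT) of ERR cell line after 18 h compound exposure at 37 C; cells seeded 2,000/well, pre-incubated 6 h, compounds pinned from DMSO stocks.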

[3] = qHTS assay to identify small molecule agonists of the estrogen related receptor (ERR) signaling pathway (AID 1224820); conditions: ERR reporter cell line, luciferase agonist mode; series mostly up to 46.1 µM; also: potency is read from the fitted curve at half-maximal effect
Summary of the method: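 Cells: ERR line from NTP, 2,000/well. Pre-incubation 6 h, 37 C/5% CO2. Compound (DMSO) pin transfer, 18 h 37 C. One-Glo, 30 min RT, luminescence.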

[4] = system: estrogen-related receptor alpha (ERRalpha) with PGC-1alpha coactivator, human; assay: qHTS assay to identify small molecule antagonists of the estrogen related receptor signaling pathway with the pleiotropic PPARgamma coactivator (PGC) (AID 1224821; calls by dose curve; also: nearly all actives have a fitted effect of over 50% in size; also: potency is read from the fitted curve at half-maximal effect); conditions: ERR/PGC reporter cell line, luciferase, antagonist mode; series mostly up to 46.1 µM
Summary of the method: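 Luminescent read-out (One-Glo, 30 min at room temperature) following 18 h treatment of PGC/ERR cells at 37 C with compounds delivered in DMSO. Cells had settled 6 h at 37 C/5% CO2 before dosing.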

[5] = qHTS assay to identify small molecule antagonists of the estrogen related receptor signaling pathway with the pleiotropic PPARgamma coactivator (PGC) cell viability counter screen (AID 1224822;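 also: viability read after 17.5 h compound exposure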); conditions: ERR/PGC reporter cell line viability counter screen; series mostly up to 46.1 µM
Summary of the method: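 PGC/ERR cells were plated at 2,000 per well and allowed 6 h to settle before compound addition. Following 17.5 h at 37 C, CellTiter-Fluor reagent was added and fluorescence was read 30 min later.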

[6] = qHTS assay to identify small molecule agonists of the estrogen related receptor signaling pathway with the pleiotropic PPARgamma coactivator (PGC) (AID 1224823); conditions: ERR/PGC reporter cell line, luciferase agonist mode; series mostly up to 46.1 µM; also: potency is read from the fitted curve at half-maximal effect
Summary of the method: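 Steps: plate PGC/ERR cells at 2,000 cells/well; incubate 6 h, 37 C/5% CO2; pin-transfer compounds (DMSO); incubate 18 h, 37 C; add One-Glo; 30 min RT; read luminescence.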

Measured: Potency

CCC(=O)N1CCN(C(=O)c2ccccc2)CC1
inactive: all assays above

CC(=O)O[C@H]1C[C@@H]2CC[C@@H]3[C@H](CC[C@@]4(C)[C@H]3C[C@H]([N+]3(C)CCCCC3)[C@@H]4OC(C)=O)[C@@]2(C)C[C@@H]1[N+]1(C)CCCCC1
inactive: all assays above

CCCCCCCCCCCCCCCCCCOC[C@H](COP(=O)([O-])OCC[N+](C)(C)C)OC
inactive: all assays above

CCC(NC(C)C)C(O)c1ccc(O)c(O)c1 (stereo unspecified)
inactive: all assays above

NOCC(=O)O
inactive: all assays above

O=C(O)C1=CCNCC1
inactive: all assays above

O=C(O)c1cc(=O)cc(C(=O)O)[nH]1
inactive: all assays above

NCCCCCCCCCCN
inactive: all assays above

CN(CC[C@@H](Oc1ccc(C(F)(F)F)cc1)c1ccccc1)CC(=O)O
inactive: all assays above

CCOC(=O)C1=C(O)C(=O)N(Cc2ccccc2)C1
inactive: all assays above

COC1(C2=NCCN2)COc2ccccc2O1 (stereo unspecified)
inactive: all assays above

COCCOc1cc2nc[nH]c(=O)c2cc1OCCOC
inactive: all assays above

C1CCc2nnnn2CC1
inactive: all assays above

O=c1cc(O)cc(/C=C/c2ccc(O)c(O)c2)o1
inactive: all assays above

Nc1ncnc2c1ncn2[C@@H]1O[C@H](COP(=O)(O)OP(=O)(O)OP(=O)(O)OP(=O)(O)OC[C@@H]2O[C@H](n3cnc4c(N)ncnc43)[C@@H](O)C2O)C(O)[C@H]1O (stereo partly specified)
active: [6] 15 µM
inactive: all other assays above

CC1(C)CCC=[N+]1[O-]
inactive: all assays above

N=C(N)SCCN
inactive: all assays above

N=c1c[n+](N2CCOCC2)[n-]o1
inactive: all assays above

COc1ccccc1CN[C@@H]1CCCN[C@@H]1c1ccccc1
inactive: all assays above

OC[C@H]1O[C@H](n2cnc3c(N[C@H]4CCC[C@@H]4O)ncnc32)[C@H](O)[C@@H]1O
active: [6] 9.08 µM
inactive: all other assays above

O=c1c2ccccc2nc2n1CCc1c-2[nH]c2ccccc12
active: [3] 2.28 µM | [6] 13.3 µM
inactive: all other assays above

OC[C@H]1O[C@@H](n2cnc3c(NC4CCCC4)ncnc32)[C@H](O)C1O (stereo partly specified)
active: [6] 3.1 µM
inactive: all other assays above

NCCCNCCCCNCCCN
inactive: all assays above

C=CC(N)CCC(=O)O (stereo unspecified)
inactive: all assays above

NCC(O)C1CCCCCCC1 (stereo unspecified)
inactive: all assays above

Cc1cn([C@H]2CC(N=[N+]=[N-])[C@@H](CO)O2)c(=O)[nH]c1=O (stereo partly specified)
inactive: all assays above

NC(N)=N[C@@H](CCC(=O)O)C(=O)O
inactive: all assays above

CCCCCCCCCCCCCCCCCC(=O)OC(CC(=O)O)C[N+](C)(C)C (stereo unspecified)
inactive: all assays above

Cc1cc(Cn2cnc3c2C[C@@H](C(=O)O)N(C(=O)C(c2ccccc2)c2ccccc2)C3)ccc1N
inactive: all assays above

NC(=O)C(=O)O
inactive: all assays above

CCCOC(=O)c1c(-c2ccccc2)nc(CC)c(C(=O)SCC)c1CCC
inactive: all assays above

N[C@H]1CONC1=O
inactive: all assays above

Cc1cc2c(cc1Cl)N(C(=O)Nc1ccnc3ccccc13)CC2
inactive: all assays above

CCN1/C(=C/C(C)=O)Sc2ccc(OC)cc21
active: [2] 11.9 µM | [4] 5.11 µM
inactive: all other assays above

CNc1ncnc2c1ncn2[C@H]1C[C@H](OP(=O)(O)O)[C@@H](COP(=O)(O)O)O1
inactive: all assays above

N[C@@H](Cn1ccc(=O)c(O)c1)C(=O)O
inactive: all assays above

O=C(O)CC1CCCc2ccccc2C1O (stereo unspecified)
inactive: all assays above

N=S(=O)(O)Cc1noc2ccccc12
inactive: all assays above

O=[N+]([O-])c1ccc(CSc2ncnc3c2ncn3[C@@H]2O[C@H](CO)C(O)[C@H]2O)cc1 (stereo partly specified)
inactive: all assays above

CN1CCN(c2nc3cc(C(F)(F)F)ccc3n3cccc23)CC1
inactive: all assays above

NC1(C(=O)O)CC1
inactive: all assays above

N#Cc1cc2nc(O)c(O)nc2cc1[N+](=O)[O-]
inactive: all assays above

O=c1[nH]c2cc(Cl)ccc2c(O)c1-c1ccc(Oc2ccccc2)cc1
inactive: all assays above

C=CCN1CCc2cc(O)c(O)cc2C(c2ccccc2)C1 (stereo unspecified)
inactive: all assays above

c1ccc2nc(C3=NCCN3)ccc2c1
inactive: all assays above

CCCCS(=N)(=O)CCC(N)C(=O)O (stereo unspecified)
inactive: all assays above

Cn1cc(C(=O)OCC2CCN(CCNS(C)(=O)=O)CC2)c2ccccc21
inactive: all assays above

Cc1cccc(-c2[nH]ncc2-c2ccc3ncccc3n2)n1
active: [2] 1.23 µM | [4] 1.44 µM
inactive: all other assays above

C=C1C[C@@]23CC[C@H]4[C@@](C)(CCC[C@@]4(C)C(=O)O)[C@@H]2CC[C@]1(O)C3
inactive: all assays above

COc1cc(/C=C(\C#N)C(=O)Nc2nnc(C(F)(F)F)s2)ccc1OCc1ccc(C(F)(F)F)cc1C(F)(F)F
inactive: [1] | [3] | [6]
active: [2] 6.43 µM | [4] 3.48 µM

COc1ccc2c(c1)c(CC(=O)O)c(C)n2C(=O)c1ccccc1
inactive: all assays above

O[Si](CCCN1CCCCC1)(c1ccc(F)cc1)C1CCCCC1 (stereo unspecified)
not listed: [5]
inactive: all other assays above

O=C1OC(=O)C2C3CCC(O3)C12 (stereo unspecified)
inactive: all assays above

CCCC[C@@]1(C2CCCC2)Cc2cc(OCC(=O)O)c(Cl)c(Cl)c2C1=O
active: [2] 11.4 µM | [4] 13.9 µM
inactive: [1] | [3] | [6]

Nc1cc(Cl)c(NC2=NCCN2)c(Cl)c1
inactive: all assays above

C#C[C@]1(O)CC[C@H]2[C@@H]3CCC4=Cc5oncc5CC4(C)[C@H]3CCC21C (stereo partly specified)
active: [2] 16.8 µM | [4] 19.6 µM
inactive: [1] | [3] | [6]

Nc1nc2c(nc(Br)n2C2OC3COP(=O)(O)O[C@@H]3C2O)c(=O)[nH]1 (stereo partly specified)
inactive: all assays above

CCC(CO)Nc1nc(NCc2ccccc2)c2ncn(C(C)C)c2n1 (stereo unspecified)
inactive: all assays above

CC1CCN=C(N)S1 (stereo unspecified)
inactive: all assays above

O=C(c1cc(O)c(O)c([N+](=O)[O-])c1)c1ccccc1F
active: [2] 25.6 µM | [4] 22.8 µM
inactive: [1] | [3] | [6]

CCCCCCCCCCCCCCSCC(=O)O
inactive: all assays above
